According to PubChem BioAssay (NCATS):
Inconclusive results are not listed. A call without a number means that no potency is given here. Active and inactive are the calls of the source. Calls come from the whole dose curve; as a rule, active = well fitted cell-killing curve with a large enough effect; inconclusive = small, poorly fitted or top-dose-only effect, or effect the other way; inactive = no such curve, though single readings can be large or run the other way.

Test: MultiTox-Fluor Cytotoxicity Assay - LYMP1-002 - Dead Cells (AID 960); note: nearly all actives have a fitted effect of over 60% in size
Conditions: LYMP1-002 lymphoblastoid cells, dead-cell protease fluorescence; series mostly up to 46.1 µM
Excerpt: NIH Chemical Genomics Center [NCGC]
NIH Molecular Libraries Screening Centers Network [MLSCN]
National Institutes of Environmental Health Sciences [NIEHS]
National Toxicology Program [NTP]
We have developed a 1536-well cell-based assay for quantitative high throughput screening (qHTS) against a number of cell lines to determine in vitro cytotoxicity of small molecules. This particular assay uses a human lymphoblastoid cell line (LYMP1-002) purchased from Coriell Institute.
NCGC Assay Protocol Summary:
The MultiTox-Fluor Cytotoxicity Assay (Promega) is a homogeneous method to simultaneously measure the relative number of live and dead cells in culture by detecting changes in cell membrane integrity. There are two fluorogenic peptide substrates in the assay reagent. Viable cells are determined when the cell-permeant substrate (GF-AFC) enters the cell and is cleaved by protease from live cells resulting in liberated fluorophore. This live-cell protease activity restricted to viable cells is proportional to cell number. The dead cells are determined by using fluorogenic cell-impermeant peptide substrate (bis-AAF-R110) which cleaved by dead cell proteases leaking from damaged cell membrane.
Using the MultiTox-Fluor Cytotoxicity Assay, the relative number of dead cells was measured in the lymphoblastoid cell line with complete culture medium following compound treatment for 16 hours. The assay was performed in opaque black Kalypsys 1536-well plates. In the screen, tetraoctylammonium bromide was used as positive control. Library compounds were measured for their ability to cause acute toxicity in the cell line, as reflected by an increase in dead cell protease activity, in a concentration-dependent manner. Data were normalized to the controls for basal activity (DMSO only) and 100% stimulation (15 uM tetraoctylammonium bromide). AC50 values were determined from concentration-response data modeled with the standard Hill equation.
qHTS protocol for MultiTox-Fluor Cytotoxicity assay
[Step] [Parameter] [Value] [Description]
1. Reagent; 5 uL; 2500 lymphoblastoid cells/well
2. Time; 5 hr; 37 C incubation
4. Controls; 23 nL; Tetraoctylammonium bromide 6.4pM to 92 uM
5. Time; 16 hr; 37 C incubation
6. Reagent; 5 uL; MuliTox-Fluor Assay reagent
7. Time; 60 min; Room Temperature
8. Detection; dead-cell fluorescence (Ex/Em=485/520); EnVision plate reader
Keywords: cytotoxicity, lymphoblastoid cell line, fluorescence, NTPHTS, NTPHTS_NCGC, NIEHS, EPA, DSSTox, MLSMR, MLSCN, NIH Roadmap, qHTS, NCGC

| SMILES | Potency |
| --- | --- |
| COC(=O)CCCCC(=O)OC | inactive |
| Nc1ccc(S(=O)(=O)O)cc1 | inactive |
| S=C1NC=NC2N=CNC12 (stereo not given) | inactive |
| CCCCCCCCCCCC(=O)O | inactive |
| CC(=O)OC/C=C(\C)CCC=C(C)C | inactive |
| O=NO | inactive |
| O[C@@H]([C@H](O)[C@@H](O)CBr)[C@@H](O)CBr | inactive |
| Cc1ccccc1C | inactive |
| CCC(C)c1ccccc1O (stereo not given) | inactive |
| C=Cc1ccccc1Cl | inactive |
| CCCN(CCC)C(=O)SCC | inactive |
| c1ccc2c(c1)[nH]c1ccccc12 | inactive |
| C/C=C\c1ccc(OC)cc1 | inactive |
| Cc1ccc([N+](=O)[O-])cc1N | inactive |
| Cc1ccc(N)c([N+](=O)[O-])c1 | inactive |
| CCC(O)OC(O)CC (stereo not given) | inactive |
| Cc1c(N=C=O)cccc1N=C=O | inactive |
| O=C1c2ccccc2C(=O)C1c1ccc2ccccc2n1 | inactive |
| O=C1CCc2ccccc2O1 | inactive |
| CC(C)=CCCC(C)CCO (stereo not given) | inactive |

| SMILES | Potency |
| --- | --- |
| c1ccc2c(c1)c1cccc3ccc4cccc2c4c31 | inactive |
| COc1ccc2nc(N)sc2c1 | inactive |
| C=CC(=C)CCC=C(C)C | inactive |
| OCCNCCO | inactive |
| CN(C)C=O | inactive |
| CCCCCCCCCCCCCC(=O)O | inactive |
| C=CCc1ccc(OC)c(OC)c1 | inactive |
| C1OCOCO1 | inactive |
| C=C(C)C1CC=C(C)C(O)C1 (stereo not given) | inactive |
| O=[N+]([O-])c1cccc(Cl)c1Cl | inactive |
| O=C(O)c1ccc(O)cc1O | inactive |
| O=C(O)c1ccccc1C(c1ccc(O)cc1)c1ccc(O)cc1 | inactive |
| CCCCC(CC)CN (stereo not given) | inactive |
| c1ccc2scnc2c1 | inactive |
| O=C(O)CC(C(=O)O)C(CC(=O)O)C(=O)O (stereo not given) | inactive |
| O=S(=O)(O)c1ccccc1 | inactive |
| c1ccccc1 | inactive |
| CCCCOCCO | inactive |
| CC1=CC(C)(C)Nc2ccccc21 | inactive |
| CC1=C2[C@H](/C=C(\C)C(=O)O)CC[C@@H](C)[C@H]2CC1 | inactive |
